# AmpC inh detg: qHTS Inhibitors of AmpC Beta-Lactamase (assay with detergent); hit rate 0.041% among 370,000; P00811; AmpC hydrolysis of nitrocefin, absorbance 480 nm, 0.01% Triton; Potency, µM (highest dose often 114 µM), without a hit: at the top dose activity change, negative = inhibition, most hits filed as inhibitors; AID 485294, 2010;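 also: potency is read from the fitted curve at half-maximal effect; 0% = no-compound wells and -100% = no-enzyme wells; nearly all actives have a fitted effect of over 25% in size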
# Target sequence (P00811 whole entry, looked up): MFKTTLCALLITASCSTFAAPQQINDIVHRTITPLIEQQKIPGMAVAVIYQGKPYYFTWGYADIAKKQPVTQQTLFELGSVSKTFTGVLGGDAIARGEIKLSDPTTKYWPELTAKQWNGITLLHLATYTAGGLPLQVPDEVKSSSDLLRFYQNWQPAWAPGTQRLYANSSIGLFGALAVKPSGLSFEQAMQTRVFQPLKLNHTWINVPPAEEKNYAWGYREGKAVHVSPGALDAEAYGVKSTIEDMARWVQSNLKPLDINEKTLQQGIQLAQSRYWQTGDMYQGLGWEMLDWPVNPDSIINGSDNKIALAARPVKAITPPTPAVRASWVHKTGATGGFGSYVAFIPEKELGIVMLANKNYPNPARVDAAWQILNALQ
#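 20 mM phosphate pH 7.0 + 0.01% (detergent screen) or 0.0001% Triton X-100; 5.3 nM AmpC reagent; cpd preinc 15 min RT; nitrocefin (800 uM stock) to start; A480 q20 s × 4 min; Activity was normalised to no-enzyme and no-compound control wells.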
# AmpC no deterg: qHTS Inhibitors of AmpC Beta-Lactamase (assay without detergent); P00811; hit rate 0.52% among 330,000; AID 485341, 2010; AmpC nitrocefin hydrolysis, absorbance 480 nm, 0.0001% Triton; Potency, µM (titrated, usually from 57.1 µM), for inactives: top-dose activity change, negative = inhibition, usual class: inhibitors;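 also: potency is read from the fitted curve at half-maximal effect; plate controls were no compound for no effect and no enzyme for full effect; nearly all actives have a fitted effect of over 20% in size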
#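 20 mM phosphate pH 7.0 + 0.01% (detergent screen) or 0.0001% Triton X-100; 5.3 nM AmpC reagent; cpd preinc 15 min RT; nitrocefin (800 uM stock) to start; A480 q20 s × 4 min; Activity was normalised to no-enzyme and no-compound control wells.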
# Shiga toxin inh: A qHTS for Small Molecule Inhibitors of Shiga Toxin | Vero cells, Shiga toxin protein synthesis inhibition reporter | inhibition, % at 38.7 µM | hit rate 9.2% among 290,000; in the data active = inhibition mostly above about 28%, no sharp cut-off; inactive = mostly below about 43%; also: 0% is about no effect
# Cycloheximide cs: Cycloheximide Counterscreen for Small Molecule Inhibitors of Shiga Toxin | cell reporter, cycloheximide protein synthesis inhibition counterscreen | hit rate 12% among 300,000 | max response, %; in the data active = max response mostly above about 13%, no sharp cut-off; inactive = mostly below about 14%; also: read at 38.3 µM for the half of the compounds with a filed dose; 0% is about no effect
# NS1 function inh: qHTS Assay for Inhibitors of Influenza NS1 Protein Function; Potency, µM (highest dose often 46.1 µM), without a hit: at the highest dose activity, positive = more growth; hit rate 0.4% among 270,000; AID 2326, 2010; calls by dose curve; also: potency is read from the fitted curve at half-maximal effect; actives are rising curves; nearly all actives have a fitted effect of over 50% in size
#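 Read-out: OD600 growth recovery of NS1-expressing budding yeast. Cells grown overnight at 30C in -URA glucose medium, washed, resuspended and diluted 1:100 in 2% galactose assay medium, pH 6.0. Same strain lacking NS1 served as positive control.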
# An asterisk follows results filed as active; ? = inconclusive; . = no result shown. Shown is part of a subset that was picked to be rich in hits. Unless noted, calls follow the shape of the dose curve; as a rule, active = well fitted curve in the direction sought with a large enough effect; inconclusive = small, poorly fitted or top-dose-only effect, or another doubt; inactive = no such curve, though single readings can be large; an effect the other way counts as inactive or inconclusive.
SMILES,AmpC inh detg,AmpC no deterg,Shiga toxin inh,Cycloheximide cs,NS1 function inh
CN1C(=O)SC(Nc2ccccc2)C1=O (stereo unspecified),-2%,-11%,-4,1,-3%
Cc1ccc(C2(C)NC(=O)N(CC(=O)Nc3cc(S(=O)(=O)N(C)C)ccc3C)C2=O)cc1 (stereo unspecified),-10%,11%,-15,-2,9%
CCC1CCC(C(=O)NC(C(=O)Nc2cccc(OC)c2)C(C)C)CC1 (stereo unspecified),10%,.,.,.,.
CN(C)S(=O)(=O)c1ccc(C(=O)Nc2ccc(F)cc2F)cc1,?,-5%,15,8,-35%
C=C1CCc2c([nH]c3ccc(OCC(C)C)cc23)C1=O,-13%,-37%,-3,2,-4%
Cc1ccc(CNC(=O)C2CCCN(S(=O)(=O)c3cn(C)cn3)C2)cc1 (stereo unspecified),0%,.,.,.,.
CCOC(=O)N1CCN(C(=O)CSCc2ccc(C)cc2)CC1,-3%,19%,-2,-2,-13%
O=C(CSCC(=O)Nc1nc(-c2ccc3c(c2)OCO3)cs1)Nc1nccs1,0%,-21%,6,-2,?
Cc1ccc(S(=O)(=O)N2CCOCC2)cc1NC(=O)COC(=O)Cn1c(C)csc1=O,-2%,-3%,.,.,.
COc1ccccc1-[n+]1c(C)cc(/C=C2\Sc3ccccc3N2C)cc1C,11%,59%,24,32*,-117%
O=C(CNC(=O)c1ccccc1F)OCCCOC(=O)CNC(=O)c1ccccc1F,?,-26%,.,.,.
O=C(CSc1nnc(C2COc3ccccc3O2)o1)N1CCCC1 (stereo unspecified),1%,-13%,52*,47*,0%
Cc1cc(NC(=O)COc2ccc(C)c(C)c2)no1,5%,-11%,65*,39*,-2%
Cc1ccsc1CN(C(=O)COc1ccc(Br)cc1)C1CCS(=O)(=O)C1 (stereo unspecified),12%,.,.,.,.
Cc1cc(C)c2nc(N)sc2c1,3%,-27%,30,34*,-63%
O=C1/C(=C/c2ccc3c(c2)OCO3)Oc2cc(OCC(=O)N3CCC[C@H]3C(=O)O)ccc21,-15%,-11%,23,8.2*,17%
COc1ccc(Br)cc1CNC(=O)c1ccc2c(c1)N(C)CCS2,-14%,?,14,-3,-13%
CCc1nn(CC(=O)NC(C)c2ccccc2)c(=O)c2cc3sccc3n12 (stereo unspecified),21%,.,.,.,.
COc1cc(C(=O)N2CCCCCCC2)ccc1OC1CCN(C(C)=O)CC1,0%,52%,43*,30*,8%
O=C(CCc1nc(-c2ccccn2)no1)NCc1ccc2c(c1)OCO2,2%,-13%,26,0,2%
CN(C(=O)COC(=O)c1cncc(Br)c1)C1CCCCC1,.,-11%,.,.,.
CN(C)CCCN=c1cc(-c2ccccc2)oc2ccc(Cl)cc12,2%,49%,27,14*,.
COc1ccc(OC)c(NC(=O)c2nnn(Cc3ccc(Br)cc3F)c2N)c1,?,0.79µM*,-4,-3,-23%
Cn1ncc(Cl)c1C(=O)N1CCc2ccccc21,-9%,-20%,-4,-2,-1%
COc1ccc(C2=NOC(C(=O)NCc3cccs3)C2)cc1 (stereo unspecified),?,-1%,32,18*,-7%
SMILES,AmpC inh detg,AmpC no deterg,Shiga toxin inh,Cycloheximide cs,NS1 function inh
Cc1ccc(-c2nc(CS(=O)(=O)CC(=O)N3CCCCCC3)c(C)o2)cc1,-12%,6.3µM*,27,-1,-4%
CCSc1ccc(/C(N)=N/OC(=O)c2cccs2)cn1,-6%,-45%,88*,46*,-17%
Cc1cc(=O)c2cc3nc(-c4cccnc4)oc3c(Br)c2o1,-4%,-27%,42,15*,-3%
CC(C)(C)c1cc[n+](/C(C(=S)Nc2ccccc2F)=C(/[O-])c2ccc3c(c2)OCCO3)cc1,1%,-31%,50,23*,11%
Cc1cc(C(=O)Nc2cccc(C(=O)O)c2)c(C)o1,-12%,1%,20,3,6%
CCc1nc(-c2cc3ccc(C)cc3[nH]c2=O)no1,8%,-16%,34,17*,0%
CCCC(=O)Nc1ccc2oc(-c3ccc(OC)c(Br)c3)nc2c1,-10%,13%,65,22*,-31%
O=Cc1ccc(OCc2nnc(-c3ccccc3Br)o2)cc1,?,-42%,57*,21,-20%
CCOC(=O)c1ccc(NCc2nc3ccccc3n2C)cc1,-8%,-60%,43,32*,-115%
CCOC(=O)C1CCN(C(=O)COC(=O)/C=C/c2ccccc2)CC1,.,31%,.,.,.
O=C(CSc1nnc(-c2ccccc2Br)o1)Nc1nncs1,-7%,-23%,11,11,-1%
C=CCn1c(O)c(N=NC(=S)Nc2ccccc2C)c2cc(S(=O)(=O)N3CCOCC3)ccc21,-18%,44%,11,-3,13µM*
N#Cc1cn(-c2ccccc2)nc1-c1ccccc1,2%,-15%,25,21*,-6%
CC1Cn2cc(C(=O)Nc3cccc(C(F)(F)F)c3)c(=O)c3c(Cl)ccc(c32)O1 (stereo unspecified),19%,.,.,.,.
CC(C)c1ccc(CN(Cc2ccco2)c2cnc(S(C)(=O)=O)nc2C(=O)Nc2ccc(F)cc2)cc1,12%,.,.,.,.
COc1ccc(/C=N/Nc2cc(C)nc(N3CCOCC3)n2)cc1,3%,-8%,5,2,3%
CCC(=O)Nc1nnc(/C=C/c2ccc(OC)cc2)s1,6%,-5%,55*,32*,-7%
Cc1cc(CNC(=O)COc2ccc(F)cc2F)c2ccccc2n1,8%,-3%,33,22,.
O=C(N/N=C/c1ccccn1)c1ccc(Br)cc1,?,-24%,122*,67*,-50%
Cc1cc2nc(-c3cccc(NC(=O)CSc4ccc(Cl)cc4)c3)oc2cc1C,-1%,.,.,.,.
COCCN(C(=S)Nc1ccc(C)cc1C)C(C)c1ccco1 (stereo unspecified),2%,3%,15,19*,.
O=C(N/N=C/c1ccccc1Cl)c1cccc(F)c1,?,-37%,97*,78*,-82%
O=C(COc1ccccc1Cl)NCCNC(=O)c1ccccn1,?,-6%,-12,8,-14%
COc1ccc(-c2ccc(SCC(=O)c3cccs3)nn2)cc1OC,5%,66%,56*,15,4%
COc1ccc2c(c1)oc(=O)c1cc(OC)ccc12,-5%,-19%,52*,26*,-4%
COc1ccc(NC(=O)Cn2c(=O)n(CC3CCCO3)c(=O)c3ccccc32)cc1 (stereo unspecified),12%,.,.,.,.
Cc1ccc(-n2[nH]c(C)c(C=Nc3ccc4[nH]c(=O)[nH]c4c3)c2=O)cc1,-14%,11%,-12,-3,5%
Nc1ccc2c(c1)oc1ccccc12,0%,-2%,50*,27*,-3%
COc1ccc(CCNc2ncnc3c2nnn3C)cc1OC,2%,.,.,.,.
